Only some compounds are listed: those with a hit (about 3.2% of all), similar ones and a draw of the others.
TMEM16A inh – mouse TMEM16A channel inhibition, primary screen; 1.2% of 310,000 active; Q8BHY3; normalized B-score (activity score, 25-100; higher = stronger inhibition) at 10 µM; HEK293 TMEM16A/YFP iodide influx fluorescence, ionomycin;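 active means ratio plate-corrected score three or more library SD toward inhibition, starting fluorescence score within five deviations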;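 further: score derived from kinetic fluorescence span divided by baseline fluorescence per well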
TMEM16A act – activates or potentiates the mouse TMEM16A chloride channel | Q8BHY3 | HEK293 TMEM16A/YFP-H148Q/I152L, iodide quench fluorescence; active compounds read low | B-score at 10 µM | 0.3% of 340,000 active | AID 623877;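 active means fluorescence-ratio B-score plate-corrected deviation score at least 3 library SD below zero, with starting fluorescence score within 5 deviations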;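 further: channel opened by trigger with iodide after compound preincubation; score built on the fluorescence ratio of max minus min over baseline; more negative score means more quench and so TMEM16A activation or potentiation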
HDAC3 inh – inhibitors of human histone deacetylase 3; recombinant HDAC3, fluorogenic peptide/trypsin coupled, fluorescence; AID 2718; inhibition, % at 8.3 µM; O15379; 0.15% of 320,000 active; in the data active means inhibition above about 26%, passing the limit was not always enough; inconclusive means no clear call, values can overlap the other calls
CHT inh – inhibitors of human choline transporter CHT. 0.86% of 310,000 active. CHT-expressing cells, membrane potential dye, choline response; active compounds read low. B-score at 10 µM;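 active means B-score over 3 SD under the library average, and starting fluorescence ratio not unusually high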;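 further: choline stimulus applied at its EC90 after an EC20 pre-addition; B-score computed on integrated fluorescence ratio after choline addition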
PHOSPHO1 inh – blocks human PHOSPHO1 phosphatase activity. recombinant PHOSPHO1, absorbance phosphatase assay. inhibition, % at 13.3 µM. 1.1% of 290,000 active. AID 1565; in the data active means inhibition above about 60%
CHT allo act – human CHT allosteric activation. AID 488977. 0.49% of 310,000 active. Q9GZV3. B-score at 10 µM. CHT-expressing cells, membrane potential dye, choline EC20; active compounds read high; LV-AA mutant CHT in HEK293 cells;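 active means initial fluorescence not abnormally high and integrated response B-score, plate-corrected, over 3 SD above library mean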
Active calls of the source: *; i = inactive; ? = inconclusive; / = no result shown.

SMILES	TMEM16A inh	TMEM16A act	HDAC3 inh	CHT inh	PHOSPHO1 inh	CHT allo act
O=C(O)c1ccccc1C(=O)c1ccc(Cl)cc1	i	i	1	i	-1	i
CCCOc1ccc(C(=O)CCC(=O)OCC(=O)N(C)c2c(N)n(Cc3ccccc3)c(=O)[nH]c2=O)cc1	i	i	3	i	-26	i
Fc1ccc(Br)cc1/C=N/N1CCN(c2ccccc2)CC1	i	i	0	i	25	i
COC(=O)/C(=C(/F)Sc1cc(C)c(O)c(C)c1)C(F)(F)F	i	i	12	i	64*	i
CC(C)(C)C(=O)/C=C1\SCC(=O)N1CC(=O)N1CCN(c2ccccc2)CC1	/	i	-2	/	/	/
CN(C)c1cccc(NC2=CC(=[N+]3CCOCC3)CC(C)(C)C2)c1	i	i	3	i	91*	i
CCOC(=O)N1CCN(c2c(F)cc3[nH]c(=S)[nH]c3c2Br)CC1	i	i	3	i	71*	i
O=C(CSc1ccccn1)Nc1cccc(S(=O)(=O)N2CCCC2)c1	/	i	4	/	/	/
Clc1ccc(-c2csc(=Nc3cccnc3)n2CCCn2ccnc2)cc1Cl	i	i	6	i	-9	i
CS(=O)(=O)c1ccc(Cl)c(NC(=O)c2cc(=O)[nH]c3ccc(S(=O)(=O)N4CCOCC4)cc23)c1	i	i	3	i	/	i
O=C(N/N=C/c1cc(Br)ccc1O)c1ccncc1	i	i	5	i	24	i
COCCN(CC(=O)Nc1cccc(C)c1C)C(=O)c1ccc(S(=O)(=O)N2CCOCC2)cc1	/	i	/	/	/	/
O=C1N=c2ccc([N+](=O)[O-])cc2=C1c1sc(=O)[nH]c1O	i	i	1	i	18	i
Cc1ccccc1OCC(=O)NNC(=O)Cc1ccc(S(=O)(=O)N2CCOCC2)s1	i	i	-10	i	/	i
COc1ccc(S(=O)(=O)N(Cc2cccs2)C2CCCC2)cc1	100*	i	7	i	-1	i
CCOc1ccc(-n2c(-c3ccc(Br)cc3)c[n+]3c2CCCCC3)cc1	i	i	-1	i	-18	i
CN1C(=O)N(C)c2cccc3cccc1c23	i	i	-8	i	11	i
Cc1nc2cc(Cl)ccc2n1CCO	i	i	-5	i	33	i
O=C(NNC(=O)c1ccccc1O)c1ccc(Cl)c(S(=O)(=O)N2CCc3ccccc32)c1	100*	i	-3	i	/	i
COCCCNC(=O)/C(C#N)=C/c1c(N2CCN(c3ccccc3)CC2)nc2ccccn2c1=O	i	i	-54	i	20	i
C(#Cc1ccccc1)C[N+]1(CC#Cc2ccccc2)CCCCC1	i	i	7	i	20	i
O=C(Nc1cccnc1)C1CC(c2ccccc2O)=NO1 (stereo not drawn)	i	i	1	i	0	i
CC(=O)Nc1ccc(NC(=O)CN(c2ccc([N+](=O)[O-])cc2)S(=O)(=O)c2ccccc2)cc1	i	i	4	i	67*	i
O=C(O)c1ccc(COc2ccc(/C=N/NC(=O)c3cccs3)cc2)cc1	i	i	-3	i	77*	i
COc1ccc(/C=N/NC(=O)c2cc(Br)ccc2O)cc1Cn1cc(Cl)cn1	100*	i	-1	i	2	i
SMILES	TMEM16A inh	TMEM16A act	HDAC3 inh	CHT inh	PHOSPHO1 inh	CHT allo act
Cc1ccc(S(=O)(=O)NNc2nc3ccccc3nc2C(F)(F)F)cc1	i	i	5	i	92*	i
CC(C)NCC(O)c1cc(O)cc(O)c1 (stereo not drawn)	i	i	-1	i	8	i
CCn1c(C(c2ccccc2)c2ccccc2)n[nH]c1=S	i	i	0	i	100*	i
CCCc1cc(=O)n2[nH]cnc2n1	i	i	-3	i	61*	i
CCn1c(-c2ccccc2O)n[nH]c1=S	i	i	-1	i	65*	i
COc1ccccc1NC(=S)NNC(=O)c1nn(C)cc1Cl	i	i	-3	i	72*	i
CSc1ccc(NC(=O)Nc2cccn(Cc3ccccc3)c2=O)cc1	100*	i	16	i	-3	i
CCOC(=O)c1sc(NC(=O)c2cc(-c3ccccc3C)nc3ccccc23)c(C#N)c1C	100*	i	15	i	65*	i
CCOc1ccc(C2=Cc3cc(OC)c(OC)cc3C(=C(Cl)Cl)O2)cc1	/	/	/	/	67*	/
CS(=O)(=O)N1CCN=C1SCc1cccc(F)c1	i	i	4	i	38	i
O=c1cnc2ccccc2n1CC1CCCCC1	i	i	4	i	-17	i
COc1ccc(S(=O)(=O)n2nc(-c3cc(OC)c(OC)c(OC)c3)cc2N)cc1OC	i	i	3	i	-2	i
CCC/C(=C1/c2ccccc2C(=O)N1c1ccccc1)c1ccc(O[C@@H]2CCCCO2)cc1	/	i	1	/	/	/
O=C(O)C(O)c1ccccc1 (stereo not drawn)	i	i	6	i	24	i
CC(C)(C)C(=O)Nc1ccc(C(=O)N/N=C/c2ccccc2OC(=O)c2ccccc2)cc1	i	i	35*	i	47	i
CCOc1ccc(NS(=O)(=O)c2ccc(NC(=S)NC(=O)C(C)C)cc2)cc1	i	i	16	i	8	i
N#C/C(=C/c1ccc(O)c([N+](=O)[O-])c1)C(=O)Nc1ccccc1	25*	i	11	i	-10	i
O=C(Nc1ccc(S(=O)(=O)Nc2nccs2)cc1)C1=NN(c2ccccc2)C(=O)CC1	i	i	-1	i	-4	i
Clc1cccc(-c2nnc(SC/C=C/c3ccccc3)n2Cc2ccco2)c1	i	i	8	i	21	7.3*
COc1ccc(N2C(=O)CC(Sc3ncn[nH]3)C2=O)c(OC)c1 (stereo not drawn)	i	i	7	i	92*	i
CN(Cc1cccs1)C(=O)CCCc1c[nH]c2ccccc12	i	-6.3*	0	i	13	i
